Activity calls are given as the source filed them.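 Rule for the calls: active = inhibition above 30% at one or more tested concentrations in the dose response; inactive = inhibition below 30% at every tested concentration.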
Assay: PhoP-driven GFP expression inhibition, Typhimurium – GFP fluorescence, round 4, synthesized compounds, late-stage follow-up (AID 449741)
Settings: S. Typhimurium PhoP-regulated promoter-GFP fluorescence, 4 h; series mostly up to 150 µM; inhibition: at the top concentration

inhibition, inactive:
S=C(NCc1ccc(Cl)cc1)Nc1ccccc1Br 15.6%
S=C(NCc1ccc(Cl)cc1)Nc1ccncn1 29.9%
O=C(NC1CCCCC1)N1CCCN(Cc2ccccc2F)C1 -4.34%
S=C(NCc1ccc(Cl)cc1)Nc1cccc(Br)c1 -24.5%
Cc1ccccc1NC(=O)N1CCCN(Cc2ccccc2F)C1 -9.77%
O=C(Nc1ccc(Cl)cc1)N1CCN(Cc2ccccc2F)C1 -1.2%
N#Cc1ccc(CN2CCCN(C(=O)Nc3ccc(Cl)cc3)C2)cc1 -21.8%
S=C(NCc1ccc(Cl)cc1)NC1CCOCC1 -13.7%
COc1cccc(CNC(=S)Nc2ccncc2)c1 -30.7%
S=C(NCc1ccc(Cl)cc1)Nc1ccc(I)cc1 21%
CN1CCN(C(=S)NCc2ccc(Cl)cc2)CC1 -1.03%
S=C(NCc1ccccc1)NCc1ccc(Cl)cc1 -20.5%
S=C(NCc1ccc(Cl)cc1)NN1CCOCC1 28.7%
S=C(NCc1ccc(Cl)cc1)NC1CCCCC1 13.3%
FC(F)(F)c1ccc(NC(=S)NCc2ccc(Cl)cc2)cc1 -9.89%
O=C(Nc1ccc(Cl)cc1)N1CCCN(Cc2cccc(F)c2)C1 -5.94%
FC(F)(F)c1ccccc1NC(=S)NCc1ccc(Cl)cc1 -11.8%
S=C(NCc1ccc(Cl)cc1)Nc1ccccn1 24.6%
S=C(NCc1ccc(Cl)cc1)Nc1ccccc1I 18.9%
O=C(Nc1ccc(Cl)cc1)N1CCCN(Cc2cccc(Br)c2)C1 -26.9%

Source: PubChem BioAssay AID449741 (Southern Research Specialized Biocontainment Screening …, 2010)
